Experimental data as given in PubChem BioAssay (Tox21).
Records with an inconclusive call do not appear. Where a call stands in place of a potency, no number is given. Calls of active or inactive are those of the source. Unless noted, calls follow the shape of the dose curve; as a rule, active = well fitted curve in the direction sought with a large enough effect in the repeat runs; inconclusive = weak or mixed curves; inactive = no such curve, though single readings can be large; an effect the other way counts as inactive or inconclusive.

What was measured:
[1] = qHTS assay to identify small molecule agonists of the peroxisome proliferator-activated receptor delta (PPARd) signaling pathway - cell viability counter screen (AID 743211); also: nearly all actives have a fitted effect of over 55% in size; also: potency is read from the fitted curve at half-maximal effect
In short: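 Following 5 h plating at 37 C and 5% CO2, PPARd UAS-bla HEK293H cells took up test compounds for 17 h. Viability was quantified by luminescence 30 min after CellTiter-Glo addition at room temperature.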

[2] = biological target: Peroxisome proliferator-activated receptor delta (Homo sapiens) (UniProt Q03181); test: qHTS assay to identify small molecule agonists of the peroxisome proliferator-activated receptor delta (PPARd) signaling pathway (AID 743212; calls by dose curve;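 also: HEK293H cells with PPARd UAS beta-lactamase reporter GeneBLAzer system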; also: potency is read from the fitted curve at half-maximal effect)
Peroxisome proliferator-activated receptor delta (Homo sapiens), sequence (Q03181 whole entry, looked up): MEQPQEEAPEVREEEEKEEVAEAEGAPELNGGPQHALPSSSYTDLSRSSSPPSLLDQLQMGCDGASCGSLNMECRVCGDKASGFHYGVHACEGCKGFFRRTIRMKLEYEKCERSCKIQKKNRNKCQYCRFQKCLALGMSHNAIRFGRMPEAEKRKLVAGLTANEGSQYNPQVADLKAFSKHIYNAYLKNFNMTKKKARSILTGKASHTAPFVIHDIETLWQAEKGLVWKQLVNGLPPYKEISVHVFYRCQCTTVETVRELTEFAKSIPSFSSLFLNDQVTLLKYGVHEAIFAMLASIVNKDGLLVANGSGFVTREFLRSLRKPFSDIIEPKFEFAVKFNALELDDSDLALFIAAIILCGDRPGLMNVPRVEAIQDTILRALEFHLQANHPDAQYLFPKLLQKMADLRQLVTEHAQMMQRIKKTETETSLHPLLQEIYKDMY
In short: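 GeneBLAzer UAS-bla HEK293H cells carrying a PPARδ construct were exposed to compounds at 37 °C. Beta-lactamase activity was read by FRET fluorescence after 2 h at room temperature with LiveBLAzer B/G substrate.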

[3] = qHTS assay to identify small molecule antagonists of the peroxisome proliferator-activated receptor delta (PPARd) signaling pathway - cell viability counter screen (AID 743213); also: nearly all actives have a fitted effect of over 50% in size; also: potency is read from the fitted curve at half-maximal effect
In short: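 In this counter screen, HEK293H cells carrying a UAS-beta-lactamase reporter are co-treated with test compounds and 300 nM L165041 (final) for 17 h at 37 C; cell viability is quantified by CellTiter-Glo luminescence.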

[4] = biological target: Peroxisome proliferator-activated receptor delta (Homo sapiens) (UniProt Q03181); test: qHTS assay to identify small molecule antagonists of the peroxisome proliferator-activated receptor delta (PPARd) signaling pathway (AID 743215; active = well fitted inhibition curve with a large enough effect in the signal ratio in the repeat runs, not every such curve was filed as active; the % refers to the signal ratio;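 also: cells stimulated with agonist L165041 at 300 nM final during compound exposure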; also: potency is read from the fitted curve at half-maximal effect)
In short: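 With L165041 present at 300 nM final, compounds were incubated 17 h at 37 C on PPARd UAS-bla HEK293H cells. A FRET-based beta-lactamase substrate was then applied for 2 h at room temperature and fluorescence intensity recorded.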

[5] = biological target: Vitamin D3 receptor (Homo sapiens) (UniProt P11473); test: qHTS assay to identify small molecule agonists of the vitamin D receptor (VDR) signaling pathway (AID 743222; calls by dose curve)
Vitamin D3 receptor (Homo sapiens), sequence (P11473 whole entry, looked up): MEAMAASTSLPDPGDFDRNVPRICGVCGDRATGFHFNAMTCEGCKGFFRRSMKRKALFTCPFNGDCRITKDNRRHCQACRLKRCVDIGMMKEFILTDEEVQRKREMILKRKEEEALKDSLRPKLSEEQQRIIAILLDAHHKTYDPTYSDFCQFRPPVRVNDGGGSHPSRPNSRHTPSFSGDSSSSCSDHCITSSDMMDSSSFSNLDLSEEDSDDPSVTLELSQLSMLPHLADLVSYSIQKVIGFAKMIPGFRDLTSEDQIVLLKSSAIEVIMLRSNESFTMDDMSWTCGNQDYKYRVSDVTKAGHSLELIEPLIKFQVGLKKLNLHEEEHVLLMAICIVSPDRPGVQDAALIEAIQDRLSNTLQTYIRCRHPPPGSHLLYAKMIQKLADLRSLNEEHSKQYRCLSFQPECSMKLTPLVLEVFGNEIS
In short: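 VDR-bla cells were seeded, left 4 h, treated with compounds in DMSO for 16 h, incubated 2 h at RT with B/G FRET substrate, and read for fluorescence.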

[6] = qHTS assay to identify small molecule agonists of the vitamin D receptor (VDR) signaling pathway - cell viability counter screen (AID 743224); also: nearly all actives have a fitted effect of over 50% in size; also: potency is read from the fitted curve at half-maximal effect
In short: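 Here cell health was gauged by luminescent ATP detection (CellTiter-Glo, 30 min RT) in VDR-bla cells that had been incubated with test compounds for 16 h at 37C and 5% CO2.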

[7] = qHTS assay to identify small molecule agonists of the NFkB signaling pathway - cell viability counter screen (AID 1159515; calls by dose curve; also: nearly all actives have a fitted effect of over 55% in size; also: potency is read from the fitted curve at half-maximal effect)
In short: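 5 hr compound treatment of NFkB-bla ME-180 cells (2,000/well, seeded overnight beforehand), followed by reporter substrate for 1.5 hr. CellTiter-Glo added afterward; luminescence after 30 min RT.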

[8] = qHTS assay to identify small molecule agonists of the endoplasmic reticulum stress response signaling pathway - cell viability counter screen (AID 1159517; calls by dose curve; also: nearly all actives have a fitted effect of over 50% in size; also: potency is read from the fitted curve at half-maximal effect)
In short: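 ESRE-bla HeLa cells, 1,500 per well, seeded overnight then treated with compounds for 5 hr at 37 C. After the beta-lactamase read, viability in the same wells is measured by CellTiter-Glo luminescence after 30 min at room temperature.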

[9] = qHTS assay to identify small molecule antagonists of the retinoid-related orphan receptor gamma (ROR-gamma) signaling pathway - cell viability counter screen (AID 1159520); also: nearly all actives have a fitted effect of over 50% in size; also: potency is read from the fitted curve at half-maximal effect
In short: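 Tet-on ROR gamma CHO cells were given compounds for 2 hr, then doxycycline hyclate at 1 uM final, and incubated 16 hr at 37 C. Viability was measured as ATP content by CellTiter-Glo luminescence.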

[10] = biological target: Nuclear receptor ROR-gamma (Homo sapiens) (UniProt P51449); test: qHTS assay to identify small molecule antagonists of the retinoid-related orphan receptor gamma (ROR-gamma) signaling pathway (AID 1159521; also: nearly all actives have a fitted effect of over 50% in size; also: potency is read from the fitted curve at half-maximal effect)
In short: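 Screening format: cell-based luciferase reporter in CHO cells with doxycycline-inducible RORγ. Compound pre-exposure lasts 2 h, doxycycline is 1 uM final, induction runs 16 h at 37 C, and ONE-Glo luminescence is read.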

[11] = qHTS assay to identify small molecule agonists of the AP-1 signaling pathway - cell viability counter screen (AID 1159525; calls by dose curve; also: nearly all actives have a fitted effect of over 55% in size; also: potency is read from the fitted curve at half-maximal effect)
In short: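 AP-1-bla ME-180 cells in Opti-MEM with 0.5% dialyzed FBS, compound exposure 5 h at 37 C in 15-point titration. Viability read in the same wells as ATP content by CellTiter-Glo luminescence, normalised to tetra-n-octylammonium bromide and DMSO controls.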

[12] = biological target: Retinoic acid receptor RXR-alpha (Homo sapiens) (UniProt P19793); test: qHTS assay to identify small molecule agonists of the RXR signaling pathway (AID 1159527; calls by dose curve; also: nearly all actives have a fitted effect of over 35% in size)
Retinoic acid receptor RXR-alpha (Homo sapiens), sequence (P19793 whole entry, looked up): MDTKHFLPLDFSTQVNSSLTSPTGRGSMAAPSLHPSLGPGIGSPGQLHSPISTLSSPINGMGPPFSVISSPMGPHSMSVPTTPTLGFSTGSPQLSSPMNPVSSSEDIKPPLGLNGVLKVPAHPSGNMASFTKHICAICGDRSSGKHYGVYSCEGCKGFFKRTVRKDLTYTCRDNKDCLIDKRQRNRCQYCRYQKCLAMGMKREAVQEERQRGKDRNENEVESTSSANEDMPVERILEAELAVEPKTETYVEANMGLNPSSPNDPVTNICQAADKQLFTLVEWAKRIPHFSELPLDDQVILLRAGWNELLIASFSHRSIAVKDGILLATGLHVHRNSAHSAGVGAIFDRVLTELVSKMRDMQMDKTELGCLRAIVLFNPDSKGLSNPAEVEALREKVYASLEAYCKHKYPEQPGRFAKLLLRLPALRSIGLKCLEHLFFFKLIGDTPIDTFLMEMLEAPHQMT
In short: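 Fluorescence ratio readout (460 vs 530 nm) from GeneBLAzer RXR-alpha HEK 293T cells after 16 hr compound treatment; cells seeded 5 hr beforehand in low-serum, charcoal-stripped medium.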

[13] = qHTS assay to identify small molecule agonists of the farnesoid-X-receptor (FXR) signaling pathway - cell viability counter screen (AID 743218); also: nearly all actives have a fitted effect of over 45% in size; also: potency is read from the fitted curve at half-maximal effect
In short: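 After 16 h at 37 C with test compounds, FXR-bla HEK 293T cells were given LiveBLAzer B/G substrate for 2 h at RT and then CellTiter-Glo; luminescence was taken after 30 min.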

[14] = qHTS assay to identify small molecule antagonists of the farnesoid-X-receptor (FXR) signaling pathway - cell viability counter screen (AID 743221; active = well fitted cell-killing curve with a large enough effect in the repeat runs, not every such curve was filed as active; also: nearly all actives have a fitted effect of over 50% in size; also: potency is read from the fitted curve at half-maximal effect)
In short: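 Compound effects on cell number were measured as CellTiter-Glo luminescence in HEK 293T cells expressing FXR-UAS-bla, after 16 h at 37 C with 50 uM CDCA (final).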

[15] = qHTS assay to identify small molecule agonists of the AP-1 signaling pathway (AID 1159526; calls by dose curve)
[16] = qHTS assay to identify small molecule antagonists of the vitamin D receptor (VDR) signaling pathway - cell viability counter screen (AID 743225); also: nearly all actives have a fitted effect of over 50% in size; also: potency is read from the fitted curve at half-maximal effect
In short: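 In this counter screen, VDR-bla HEK 293T cells receive test compound plus 3 nM final calcitriol for 16 h at 37C. Room-temperature steps of 2 h with the beta-lactamase substrate, then 30 min with CellTiter-Glo, precede the luminescence read.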

[17] = biological target: Vitamin D3 receptor (Homo sapiens) (UniProt P11473); test: qHTS assay to identify small molecule antagonists of the vitamin D receptor (VDR) signaling pathway (AID 743223; active = well fitted inhibition curve with a large enough effect in the signal ratio in the repeat runs, not every such curve was filed as active; the % refers to the signal ratio)
In short: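 Beta-lactamase activity in VDR-bla cells is measured by FRET substrate fluorescence (2 h, room temperature) after cells spend 16 h at 37C with test compound and 3 nM final 1alpha,25-dihydroxyvitamin D3.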

[18] = biological target: Bile acid receptor (Homo sapiens) (UniProt Q96RI1); test: qHTS assay to identify small molecule antagonists of the farnesoid-X-receptor (FXR) signaling pathway (AID 743217; active = well fitted inhibition curve with a large enough effect in the signal ratio in the repeat runs, not every such curve was filed as active; the % refers to the signal ratio; also: potency is read from the fitted curve at half-maximal effect)
Bile acid receptor (Homo sapiens), sequence (Q96RI1 whole entry, looked up): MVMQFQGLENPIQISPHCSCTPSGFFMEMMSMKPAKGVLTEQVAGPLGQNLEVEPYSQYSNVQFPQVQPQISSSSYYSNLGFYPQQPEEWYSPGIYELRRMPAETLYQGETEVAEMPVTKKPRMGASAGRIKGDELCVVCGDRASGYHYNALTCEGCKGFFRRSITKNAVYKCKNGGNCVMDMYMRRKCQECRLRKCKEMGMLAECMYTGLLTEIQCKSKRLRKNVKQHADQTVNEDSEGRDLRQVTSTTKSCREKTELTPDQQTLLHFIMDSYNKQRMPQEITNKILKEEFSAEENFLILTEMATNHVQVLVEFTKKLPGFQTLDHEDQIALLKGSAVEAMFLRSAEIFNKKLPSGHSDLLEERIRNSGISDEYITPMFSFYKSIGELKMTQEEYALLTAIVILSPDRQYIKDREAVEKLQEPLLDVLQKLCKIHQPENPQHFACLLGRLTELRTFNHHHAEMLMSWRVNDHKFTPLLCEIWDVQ
In short: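 In this cell-based antagonist screen, inhibition of CDCA-driven (50 uM final) UAS-beta-lactamase expression in HEK 293T cells was measured by FRET fluorescence following 16 h compound exposure at 37 °C.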

Compound	Potency [1]	Potency [2]	Potency [3]	Potency [4]	Potency [5]	Potency [6]	Potency [7]	Potency [8]	Potency [9]	Potency [10]	Potency [11]	Potency [12]	Potency [13]	Potency [14]	Potency [15]	Potency [16]	Potency [17]	Potency [18]
Clc1ccc(C(Cn2ccnc2)OCc2ccc(Sc3ccccc3)cc2)c(Cl)c1 (configuration not stated)	29.8 µM (active)	inactive	inactive	inactive	inactive	33.5 µM (active)	inactive	inactive	inactive	inactive	inactive	inactive	–	–	–	–	–	–
Cc1cccc(CN2CCN(C(c3ccccc3)c3ccc(Cl)cc3)CC2)c1 (configuration not stated)	26.6 µM (active)	inactive	inactive	inactive	–	–	inactive	inactive	inactive	inactive	inactive	–	29.8 µM (active)	inactive	inactive	–	–	–
COC(=O)C1=C(C)NC(C)=C(C(=O)OCCc2ccc(N3CCN(C(c4ccccc4)c4ccccc4)CC3)cc2)C1c1cccc([N+](=O)[O-])c1 (configuration not stated)	inactive	inactive	inactive	inactive	inactive	inactive	inactive	inactive	inactive	inactive	inactive	–	inactive	inactive	–	inactive	–	–
CCCN(CCC)c1c([N+](=O)[O-])cc(C(F)(F)F)c(N)c1[N+](=O)[O-]	19.4 µM (active)	–	30.8 µM (active)	–	–	–	24.5 µM (active)	43.5 µM (active)	30.5 µM (active)	21.6 µM (active)	13.8 µM (active)	–	38.8 µM (active)	–	–	21.8 µM (active)	–	–
Nc1ccc2c3c(cccc13)-c1ccccc1-2	55.5 µM (active)	–	49.5 µM (active)	–	–	–	inactive	inactive	inactive	inactive	inactive	–	–	inactive	–	–	–	–
Cc1[nH]nc2c1N=C(c1ccccc1Cl)c1cc([N+](=O)[O-])ccc1N2	5.49 µM (active)	inactive	–	24.5 µM (active)	–	5.49 µM (active)	inactive	43.6 µM (active)	54.5 µM (active)	21.7 µM (active)	30.9 µM (active)	–	24.5 µM (active)	inactive	–	21.9 µM (active)	–	–
Cc1nc(-c2ccc3c(c2)CCN(CCC2CCC(NC(=O)/C=C/c4ccc(F)cc4)CC2)CC3)no1 (configuration not stated)	inactive	21.9 µM (active)	inactive	–	–	–	inactive	inactive	15.4 µM (active)	1.94 µM (active)	inactive	–	inactive	inactive	–	–	–	–
Cc1cc(O)c(C(C)(C)C)cc1Sc1cc(C(C)(C)C)c(O)cc1C	3.88 µM (active)	–	3.46 µM (active)	–	–	4.36 µM (active)	17.3 µM (active)	21.8 µM (active)	8.62 µM (active)	2.73 µM (active)	12.3 µM (active)	–	8.69 µM (active)	–	–	7.75 µM (active)	–	–
N=C1N=C(N)c2ccccc21	–	–	inactive	–	inactive	inactive	inactive	21.9 µM (active)	43.3 µM (active)	48.6 µM (active)	inactive	inactive	inactive	inactive	–	–	–	–
CCOC(=O)O[C@]1(C(=O)OCCl)CC[C@H]2[C@@H]3CCC4=CC(=O)C=C[C@]4(C)[C@H]3[C@@H](O)C[C@@]21C	inactive	–	inactive	–	–	inactive	inactive	inactive	inactive	inactive	inactive	inactive	inactive	inactive	–	inactive	inactive	–
CCCCCCC[N+](CC)(CC)CCCCc1ccc(Cl)cc1	–	–	–	–	–	–	inactive	inactive	inactive	inactive	inactive	–	inactive	inactive	inactive	inactive	–	–
CCCCCCCCCCCCCC[P+](CCCC)(CCCC)CCCC (tested in a mixture with another compound)	inactive	inactive	–	inactive	inactive	–	22 µM (active)	22 µM (active)	15.4 µM (active)	4.89 µM (active)	12.4 µM (active)	–	17.5 µM (active)	22 µM (active)	–	inactive	–	–
O=c1[nH]sc2ccccc12	17.4 µM (active)	–	–	–	inactive	12.3 µM (active)	49 µM (active)	54.9 µM (active)	21.7 µM (active)	17.2 µM (active)	34.7 µM (active)	–	49 µM (active)	49 µM (active)	–	–	–	–
O=C(O)c1cc(O)c2c(c1)C(=O)c1cccc(O)c1C2=O	inactive	inactive	–	inactive	–	inactive	inactive	inactive	inactive	inactive	inactive	–	inactive	–	–	inactive	–	–
CCCCCCCCCCCC[N+](C)(C)CCCCCCCCCCCC	17.4 µM (active)	–	–	–	–	19.5 µM (active)	21.9 µM (active)	43.6 µM (active)	27.3 µM (active)	19.3 µM (active)	30.9 µM (active)	–	27.5 µM (active)	–	–	24.5 µM (active)	–	49 µM (active)
CC(C)(C)CC(C)(C)c1ccc(O)c(Cc2ccc(Cl)cc2Cl)c1	26.6 µM (active)	–	26.6 µM (active)	–	–	–	16.9 µM (active)	21.3 µM (active)	23.7 µM (active)	18.8 µM (active)	15.1 µM (active)	–	–	33.5 µM (active)	–	15.1 µM (active)	–	–
CCOC(=O)O[C@H](C)OC(=O)c1ccc2c(c1)cc(C(=O)NC1CCN(C(C)C)CC1)n2Cc1cc(-c2ccc(Cl)s2)on1	8.14 µM (active)	–	18.2 µM (active)	–	–	14.5 µM (active)	45.8 µM (active)	45.8 µM (active)	11.4 µM (active)	4.54 µM (active)	16.2 µM (active)	–	16.2 µM (active)	45.8 µM (active)	–	–	–	–
Cc1cc(=O)oc2cc(N(C)C)ccc12	inactive	–	inactive	–	–	–	inactive	inactive	inactive	inactive	inactive	–	inactive	inactive	–	inactive	–	–
